# DNA Pol III inh = blocks replication by bacterial DNA polymerase III holoenzyme; reconstituted DNA polymerase III holoenzyme replication, biochemical; Potency, µM (top dose mostly 57.1 µM), for inactives: at the top dose activity change, negative = inhibition; 71,000 tested, 0.25% active; AID 603; note: potency is the fitted concentration of half-maximal effect; % is set by controls: 0 for no effect and ±100 for the full control effect
#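 Reconstituted *E. coli* holoenzyme (0.35 nM Pol III, 1 nM beta, 154 nM SSB, 2 nM primase) was preincubated with compound for 15 min at RT. Synthesis on 1.4 nM ssM13Gori ran 35 min, then was stopped with PicoGreen/EDTA and read as dsDNA fluorescence.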
# YjeE inh = displaces an ADP probe from E. coli YjeE (TsaE) | P0AF67 | purified YjeE enzyme, qHTS inhibition assay | Potency, µM | 71,000 tested, 0.05% active
#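 Fluorescence polarization of a BODIPY Texas Red–ADP probe (2 uM) bound to purified YjeE (10 uM) was read after 15 min room-temperature incubation with compounds. Loss of polarization marks inhibitors; ADP serves as titrated control.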
# BRCT inh red = BRCT-phosphoprotein interaction inhibition (red fluorophore) | 75,000 tested, 0.03% active | Potency, µM (titrated, usually from 76.9 µM), for the others: top-dose activity change, negative = inhibition, usual class: inhibitors | P38398 | BRCT-phosphopeptide binding, red fluorescence polarization; note: % is set by controls: 0 for no effect and ±100 for the full control effect
#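 Rhodamine-labelled pBACH1 10-mer (100 nM) bound to BRCT domain (100 nM) at pH 7.3; compounds incubated 12 min room temperature, polarization read. Free peptide defines full inhibition; unlabelled decapeptide titrated as control.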
# BRCT inh green = blocks human BRCA1 BRCT binding to phosphopeptide, green readout | 75,000 tested, 0.05% active | P38398 | AID 875 | BRCA1 BRCT-phosphopeptide binding, green fluorescence polarization | Potency, µM (top dose mostly 76.9 µM), for inactives: at the highest dose activity change, negative = inhibition, hits mostly inhibitors;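 note: potency is the fitted concentration of half-maximal effect; plate controls were peptide without protein for full effect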
#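 Fluorescence polarization: His-tagged BRCT (~35 kDa BRCA1 C-terminus, 250 nM) bound to 100 nM fluorescein-labeled phosphorylated 10-aa BACH1 peptide, pH 7.3 phosphate buffer with DTT and Tween 20. Compounds incubated 12 min at room temperature; inhibition read as lowered polarization.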
# ERK AVP inh = inhibitors of vasopressin-stimulated ERK signaling pathway. Potency, µM (highest dose often 57.5 µM), inactives show top-dose activity, negative = inhibition, actives largely listed as inhibitors. HEK293-V1b, vasopressin-stimulated pERK AlphaScreen. AID 995. 72,000 tested, 0.99% active; note: potency is the fitted concentration of half-maximal effect; % is set by controls: 0 for no effect and ±100 for the full control effect; nearly all actives have a fitted effect of over 55% in size
#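 HEK293 cells stably expressing V1b receptor, preincubated 30 min at 37 °C with compound, then stimulated 5 min with 25 nM vasopressin. Phospho-ERK by AlphaScreen SureFire after 5 h RT; normalized to DMSO and vasopressin; AC50 by Hill fit.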
# The depositor's hits bear a star; i = inactive; ? = inconclusive; nt = no result given; ! = not active in a repeat; [ ] = dose if it differs, or a comment. Most compounds without a hit are left out; they make up all but 1.2% or so of the library. Calls come from the whole dose curve; as a rule, active = well fitted curve in the direction sought with a large enough effect; inconclusive = small, poorly fitted or top-dose-only effect, or another doubt; inactive = no such curve, though single readings can be large; an effect the other way counts as inactive or inconclusive.
SMILES,DNA Pol III inh,YjeE inh,BRCT inh red,BRCT inh green,ERK AVP inh
COc1ccc(-c2cnnn2-c2ccc(NC(=O)c3ccco3)cc2)cc1OC,-2%,i,0%,1%,16µM*
Cn1c(=O)[nH]c(=O)c2c1nc(Br)n2CCCSc1nc2ccccc2o1,-5%,i,-1%,0%,32µM*
CCn1c(=O)cc(SCC(=O)N2CCOCC2)c2ccccc21,-4%,i,-3%,2%,-20%
C[N+](C)(C)c1ncnc2c1ncn2[C@@H]1C[C@H](O)[C@@H](CO)O1,-11%[11.4 µM],i,0%[15.4 µM],-2%[15.4 µM],-11%[11.5 µM]
CN(C)c1nc(N)nc(CSc2nc3cc(Cl)ccc3o2)n1,1%,i,-1%,-1%,-18%
COc1cccc(-c2ccc3ncnc(NCc4cccs4)c3c2)c1,17%,i,0%,1%,16µM*
Cc1cc(-c2ccc(N=Nc3cc(S(=O)(=O)O)c4ccccc4c3N)c(C)c2)ccc1N=Nc1cc(S(=O)(=O)O)c2ccccc2c1N,?,i,-10%,-8%,?
CCOc1ccc2nc(N3CCC(C(=O)N4CCN(c5ccccn5)CC4)CC3)sc2c1,-3%,i,1%,-3%,20µM*
Nc1nnc(N2CCc3ccccc32)s1,-6%,i,-3%,-4%,16µM*
O=C(NCc1ccc2c(c1)OCO2)c1ccc(-c2ccc(Cl)cc2)o1,1%,i,-1%,3%,32µM*
CCn1c(CSc2nnc(-c3cccnc3)n2-c2ccccc2C)nc2cc(C(=O)O)ccc21,-2%,79µM*,25µM*,0%,-15%
NCCNS(=O)(=O)c1cccc2c(Cl)cccc12,-4%,i,-3%,1%,-5%
COc1ccc(OCC2CC3C(CCC(C)C3c3ccc(Br)cc3)C(=O)O2)cc1 (stereo unspecified),nt,nt,2%[15.4 µM],0%[15.4 µM],9%[11.5 µM]
COc1cc(/C=C/C(=O)CC(=O)/C=C/c2ccc(O)c(OC)c2)ccc1O,42%,i,3%,89%,32µM*
Nc1ncnc2nc[nH]c12.Nc1ncnc2nc[nH]c12.[Cl][Pt]([Cl])([Cl])[Cl],2.5µM*,i,nt,nt,nt
O=C(Nc1ccccc1-c1nc2ccccc2s1)c1ccco1,6%,i,0%,-2%,69%
O=C(CSCc1nc2ccccc2[nH]1)N1CCN(c2cccc(Cl)c2)CC1,-2%,i,0%,-1%,25µM*
CC(C)Oc1ccccc1C1CC(=O)Nc2cc3c(cc21)OCCO3 (stereo unspecified),-5%,i,-1%,-3%,16µM*
COC(=O)C/C=C\[C@@H](C)[C@@H](/C=N\O[C@@H](C)c1cn([C@H](CO)Cc2ccccc2)nn1)NS(=O)(=O)c1ccc(C)cc1,nt,nt,1%[15.4 µM],1%[15.4 µM],-4%[11.5 µM]
O=C(OCCCCN1C(=O)c2ccccc2C1=O)c1n[nH]c2ccccc12,2%,i,-1%,0%,?
O=c1c[n+](CC[n+]2cc(=O)o[nH]2)[nH]o1,-8%[11.4 µM],i,2%[15.4 µM],-2%[15.4 µM],5%[11.5 µM]
COc1nc(Nc2ccc(O)cc2)nc(OC(C(F)(F)F)C(F)(F)F)n1,2%,i,-3%,-3%,2µM*
N#CCCn1c(=O)c(CCc2ccccc2)nc2cnc(Oc3cccc(Cl)c3)nc21,6%,i,-1%,1%,6%
COc1ccc(NC(=O)c2cnc(C)cn2)cc1-n1cnnn1,0%,i,-2%,-1%,40µM*
COc1ccc(CNc2cc(-c3ccccc3OC)ncn2)c(OC)c1,2%,i,0%,-2%,?
SMILES,DNA Pol III inh,YjeE inh,BRCT inh red,BRCT inh green,ERK AVP inh
CCn1c(C(=O)N2CCCC(C(=O)NCCc3ccc(C)cc3)C2)cc2sccc21 (stereo unspecified),-1%,i,-2%,3%,?
Oc1ccc(Br)cc1-c1nc2cnccn2c1NC1CCCC1,2%,i,-2%,-10%,32µM*
COc1ccc(-c2nc3cnc(OC)nc3n(-c3ccc(OC)cc3)c2=O)cc1,-6%,i,-1%,-1%,3%
CC1(c2ccc3noc(-c4ccc(Cl)cc4)c3c2)OCCO1,-5%,i,-1%,2%,16µM*
O=c1cnc2cnc(Oc3ccccc3)nc2n1Cc1cccs1,-13%,i,0%,-1%,-17%
C=C1C(=O)C=C2CN(C(=O)c3ccccc3)[C@@](Cc3ccc(F)cc3)(C(=O)OC)[C@@H]12,-15%,?,-2%,10%,10µM*
C=CC1=C(C)/C(=C/c2[nH]c(Cc3[nH]c(/C=C4\NC(=O)C(C)=C4C=C)c(C)c3CCC(=O)O)c(CCC(=O)O)c2C)NC1=O,nt,nt,-4%,-2%,-5%
O=C1c2c(O)cc(O)cc2O[C@@H](c2ccc(O)c(O)c2)[C@H]1O,-1%,i,1%,-2%,37%
CCn1c(=O)cc(SCC(=O)N2CCN(c3ccccc3OC)CC2)c2ccccc21,-3%,i,-6%,2%,25µM*
COC(=O)c1[nH]c2ccccc2c1NC(=O)CN1CCN(c2cccc(OC)c2)C(C)C1 (stereo unspecified),-1%,i,-1%,-1%,32µM*
CC(=O)c1ccc2c3c(ccc(O)c13)CC2,-3%[11.4 µM],i,1%,0%,32µM*
NC1(C(=O)O)CCC1,-2%,i,-2%,-4%,-2%
COc1ccc(-n2c(C)cc(C(=O)Cn3c(NCCO)nc4ccccc43)c2C)cc1,?,i,0%,0%,10µM*
CN(C)c1ccc(-c2nc(NCc3cccnc3)c3ccccc3n2)cc1,-6%,i,-2%,8%,8%
C=CC(C)(C)c1[nH]c2ccccc2c1C1=C(O)C(=O)C(c2c[nH]c3c(CC=C(C)C)cccc23)=C(O)C1=O,1.3µM*,100µM*,-6%,-6%,?
COC(=O)CNC(=O)C1(C)C=CC2(CCCCC2)N1C(=O)OC (stereo unspecified),4%,i,-1%,-1%,8%
OC1(c2cccc(C(F)(F)F)c2)CCN(c2ncnc3c2[nH]c2ccc(F)cc23)CC1,-2%,i,0%,-1%,25µM*
O=c1c(-c2ccccc2)n[nH]c2ccccc12,-8%,i,-1%,-1%,-4%
O=S(=O)(c1ccc(Oc2ccc(S(=O)(=O)N3CCOCC3)cc2)cc1)N1CCOCC1,1%[11.4 µM],i,-1%,0%,-26%
CCOC(=O)c1ccc(NC(=O)COc2ccc(-n3cnnn3)cc2)cc1,-6%,i,-1%,1%,8%
C=C(C)C(=O)OC,-1%,i,0%,0%,15%
CCCCCCCCCC(=O)O[C@H](CC(=O)O)C[N+](C)(C)C,-2%,i,-1%,0%,2%
Cc1nc(NCC2CCCO2)c2oc3ccccc3c2n1 (stereo unspecified),-1%,i,-3%,3%,?
COc1ccc(-n2cnnc2SCc2ncc(-c3ccccc3)o2)cc1,5µM*,i,-3%,3%,?
CCCCOC(=O)c1[nH]c2c(c1C)C(=O)CC(c1cc(OC)c(OC)c(OC)c1)C2 (stereo unspecified),4%,i,0%,1%,25µM*

# Assay outcomes: PubChem BioAssay, National Center for Advancing Translational Sciences (NCATS)
